Screening data: PubChem BioAssay, several laboratories
The list is not random: actives were taken first. Their share in the collection is about 3.3%.
Mcl1 Bid PPI – Mcl-1/Bid binding inhibitors, primary screen, biochemical, TR-FRET, 1536-well; TR-FRET Mcl-1/Bid-Dy647 peptide binding; inhibition, % at 21.7 µM; 220,000 compounds, 0.97% hits; AID 1021, 2008;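 active means compounds that cut the binding signal by more than half at the single screening dose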;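 further: His-tagged Mcl-1 with europium anti-His antibody binding Bid BH3 peptide; 0% = Mcl-1 plus peptide wells and 100% = peptide-only wells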
14-3-3 Bad inh – inhibitors of 14-3-3 zeta/Bad binding, primary screen, biochemical, TR-FRET, bovine 14-3-3 zeta. TR-FRET 14-3-3zeta/Dy647-pBad peptide displacement, 1 h. 220,000 compounds, 0.71% hits. 14-3-3 protein zeta/delta (Bos taurus), P63103. inhibition, % at 21.7 µM;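 active means inhibition above about 70%, limit read from the data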;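 further: 0% = full 14-3-3 plus peptide FRET controls and 100% = background without 14-3-3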
eIF4E-4G inh – eIF4E–eIF4G protein interaction inhibitors, primary screen, biochemical, uHTS, TR-FRET, eIF4GI fragment; AID 782, 2007; Eukaryotic translation initiation factor 4E (Mus musculus) + Eukaryotic translation …; 220,000 compounds, 0.37% hits; inhibition, % at 21.7 µM; TR-FRET eIF4E-eIF4GI(517-606) binding, 2 h;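 further: 0% = full FRET control wells and 100% = background wells lacking eIF4GI fragment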
Mcl1 Noxa PPI – Mcl-1/Noxa binding inhibitors, primary screen, biochemical, TR-FRET, 1536-well | Induced myeloid leukemia cell differentiation protein Mcl-1 (Homo sapiens), Q07820 | TR-FRET Mcl-1/Noxa peptide binding, 2 h | inhibition, % at 21.7 µM | 220,000 compounds, 1.5% hits | AID 1022, 2008;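 active means compounds that cut the protein-peptide binding signal by more than 50% relative to plate controls in a single-dose test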;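 further: His-tagged Mcl-1 with rhodamine Noxa BH3 peptide and terbium anti-His antibody; 0% = Mcl-1 plus Noxa peptide wells and 100% = peptide-only wells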
Bim-Mcl-1 – inhibitors of Bim peptide binding to Mcl-1, primary screen, biochemical, bead-based flow cytometry, multiplex; 190,000 compounds, 0.1% hits; AID 1009, 2008; Induced myeloid leukemia cell differentiation protein Mcl-1 (Homo sapiens), Q07820; inhibition, % at 10 µM; Bim peptide-Mcl-1 binding; in the data active means inhibition above about 40%;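 further: 0% = no compound tracer wells and 100% = peptide blocker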
NCF1 inh – p47phox/p22phox peptide binding inhibitors, primary screen, biochemical, uHTS, NADPH oxidase regulatory subunit; fluorescence polarization, 2 h; Neutrophil cytosol factor 1 (Homo sapiens), P14598; 220,000 compounds, 0.53% hits; inhibition, % at 24.7 µM;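 further: 0% = p47phox with labelled peptide and 100% = labelled peptide alone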
Target sequence (P14598 whole entry, looked up): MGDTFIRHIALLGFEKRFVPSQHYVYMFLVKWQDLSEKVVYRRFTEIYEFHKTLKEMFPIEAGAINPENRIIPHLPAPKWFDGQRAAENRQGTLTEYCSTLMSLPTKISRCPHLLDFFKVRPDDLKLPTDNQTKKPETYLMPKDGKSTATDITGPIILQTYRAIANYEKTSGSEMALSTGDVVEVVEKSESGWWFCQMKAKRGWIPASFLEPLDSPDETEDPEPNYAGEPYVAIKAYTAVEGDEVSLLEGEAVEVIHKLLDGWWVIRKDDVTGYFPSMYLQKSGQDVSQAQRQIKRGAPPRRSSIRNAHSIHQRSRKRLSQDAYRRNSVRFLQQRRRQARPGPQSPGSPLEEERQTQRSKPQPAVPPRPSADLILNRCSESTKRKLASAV
* hit, by the source's call; x = not tested or not shown; [ ] = dose if it differs, or a comment.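 How the source made its calls, unless noted: active means inhibition above about 30% (limit read from the data); inactive means the rest.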

SMILES	Mcl1 Bid PPI	14-3-3 Bad inh	eIF4E-4G inh	Mcl1 Noxa PPI	Bim-Mcl-1	NCF1 inh
Cc1ccc(NC(=O)CSc2nnc(-c3ccncc3)n2C)cc1S(=O)(=O)N1CCOCC1	-8	-9	1	11	1	-8
CCN(CC)c1ccc(/C=C2/C(=O)c3ccc(C(=O)O)cc3C2=O)cc1	-92	-11	9	58*	x	-242
Cc1ccc(NCc2ccco2)cc1C	9	71*	2	15	-2	-2
CCOC(=O)c1c(NC(=O)CN(C)C)sc(C(=O)N(CC)CC)c1C	70*	32	8	0	-6	-17
COCCN1CCC(CNCc2c(C(=O)N3CCCCC3)nc3c(C)cccn23)C1 (centres undefined)	-50	-6	-6	22	x	-5
CCOC(=O)C(NC(=O)N(C)C)(Nc1sc(C)c(CC)c1C#N)C(F)(F)F (centres undefined)	-52	-16	-8	42	-8	-8
O=C(CC1N=C(Cc2ccccc2)NNC1=O)N/N=C/c1ccc([N+](=O)[O-])cc1 (centres undefined)	-13	-2	3	-19	-1	0
COc1cccc2cc(C(N)=O)/c(=N/NC(=O)COc3ccc(Cl)cc3)oc12	64*	31	3	4	-2	25
c1ccc(Nc2cccc3c(Nc4ccccc4)cccc23)cc1	6	6	-7	51*	x	-2
Cc1cccn2c(CNCC3OCCc4ccccc43)c(C(=O)N3CCCCC3)nc12 (centres undefined)	-13	-12	1	-3	-5	-5
Cn1c(=O)c2c(nc(NCc3ccc4c(c3)OCO4)n2Cc2ccccc2Cl)n(C)c1=O	-34	-3	-15	5	-4	-8
COc1ccc(N2CCN(C(c3cccc(OC)c3OC)c3nnnn3C3CCCC3)CC2)cc1 (centres undefined)	-27	77*	8	26	0	-3
O=C(CCCCCn1c(=S)[nH]c2ccc(N3CCOCC3)cc2c1=O)NCc1cccc(Cl)c1	-16	1	3	9	0	16
O=C(O)c1cccc(S(=O)(=O)N2CCSCC2)c1	16	77*	-3	-3	-9	-5
N#C/C(=C\c1ccc(O)c([N+](=O)[O-])c1)c1nc2ccccc2s1	16	41	12	66*	1	-60
O=c1c(-c2ccc(O)cc2)coc2cc(O)cc(O)c12	-66	0	-25	2	x	4
N#Cc1ccc(Oc2nc(C#N)cc(-c3ccccc3)n2)cc1	-9	-2	8	14	-1	-3
O=c1c2ccccc2nc2n1C(CBr)CN2 (centres undefined)	-35	-2	-6	-4	x	-4
O=C(O)c1ccc(-c2ccc(/C=N/Nc3ccc([N+](=O)[O-])cc3)o2)cc1	-49	-3	9	62*	x	-40
Cn1nnc2ccccc2c1=O	-21	2	-5	-1	3	3
Cc1ccc(-c2nc3ncccn3c2NC(=O)C2CC2)cc1	2	-1	-2	9	-1	-8
Cc1ccc(CSc2nc3ccccc3c(=O)[nH]2)cc1	-49	71*	-3	7	-2	-12
O=C(c1ccc(OC2CCN(CCc3ccccc3)CC2)cc1)N1CCCC(CO)C1 (centres undefined)	-45	-11	-2	13	-2	-5
Cc1ccc(-c2nc(N/N=C/c3ccncc3)c3ccccc3n2)cc1	66*	23	-32	48	0	-93
N/C(=N\OC(=O)COc1ccc2ccccc2c1)c1ccncc1	-13	-3	3	1	3	0
SMILES	Mcl1 Bid PPI	14-3-3 Bad inh	eIF4E-4G inh	Mcl1 Noxa PPI	Bim-Mcl-1	NCF1 inh
CC(NC(=O)CSc1nnc(CC(=O)Nc2ccc(Cl)c(Cl)c2)n1C)c1ccccc1 (centres undefined)	-1	62	43*[fluorescence artefact?]	14	0	-15
COC(=O)c1cccc(OCC(O)Cn2cnc3cc(C)c(C)cc32)c1 (centres undefined)	-5	-14	16	12	0	-3
CC(C)Cc1nnc(NC(=O)Cc2cccs2)s1	-54	40	30	56*	2	-67
C=CCC1(C#N)C(SC)=NC2=C(C(=O)CC(C)(C)C2)C1c1ccc(Br)cc1 (centres undefined)	-3	-6	-3	-5	-4	-1
CC(NC(=O)CN(C)Cc1cccs1)c1ccccc1 (centres undefined)	-1	2	3	-4	-2	x
Clc1ccc(Sc2oc(/C=N/n3cnnc3)cc2Br)cc1	25	29	-3	27	-1	-14
CCOc1ccc(CN2CCC(C(=O)N3CCN(c4ccccc4F)CC3)CC2)cc1OC	34	74*	8	20	-2	-8
Nc1nc2c(c(=O)[nH]1)C(c1cccc3ccccc13)C1=C(N2)c2ccccc2C1=O (centres undefined)	14	4	2	94*	4	-16
CCNc1nc(Oc2ccc(=O)[nH]n2)nc(N2CCOCC2)n1	2	5	-8	5	-4	-24
Cc1cccnc1Nc1nc(-c2ccc(O)c(O)c2)cs1	-10	2	3	69*	-9	4
CC(=O)Nc1ccc(C(=O)OCC(=O)NC(=O)NC2CCCCC2)cc1	-11	-9	-8	16	0	133*
O=C(/C=C/c1ccc(F)cc1)Nc1ccc(S(=O)(=O)Nc2ncccn2)cc1	-16	-4	-2	8	x	120*
O=C(NCc1ccc2c(c1)OCO2)C1CCC(=O)N1C1CCCC1 (centres undefined)	-12	-2	-2	2	0	22
CCC(C)[C@H](NC(=O)NCc1ccc(S(N)(=O)=O)cc1)C(=O)O (some centres undefined)	-15	-4	-1	17	x	-10
O=C(CN1CCCCC1)Nc1ccc(N2CCCCCC2)cc1	28	43	16	67*	0	2
Clc1cc(Br)ccc1OCCCn1ccnc1	-9	-15	0	29	-3	-11
Cc1cccc(S(=O)(=O)C(C#N)c2nc3ccccc3nc2N2CC(C)OC(C)C2)c1 (centres undefined)	-4	73*	10	11	0	-11
Cc1ccccc1-n1ccnc1SCC(=O)NCc1ccco1	-45	-12	3	21	0	-2
O=C1/C(=C/C=C/c2ccco2)SC(=S)N1NS(=O)(=O)c1ccccc1	74*	89*	34*	111*	x	-38
COc1ccc(NC(=S)Nn2cnnc2)cc1OC	-14	-2	0	10	-2	3
CCOC(=O)Cn1nc(C)n(-c2ccc(F)cc2)c1=O	-19	-6	-7	7	0	-6
